Compound activity as filed in PubChem BioAssay.
Hits are enriched below; roughly 11% of the tested compounds scored in any of these assays.
FLuc inh = Photinus pyralis luciferase inhibition; 76,000 tested, 2.5% active; Potency, µM (series often up to 115 µM), usual class: inhibitors; AID 1347043; purified P. pyralis luciferase, luminescence, biochemical; also: nearly all actives have a fitted effect of over 65% in size
Target sequence (P08659 whole entry, looked up): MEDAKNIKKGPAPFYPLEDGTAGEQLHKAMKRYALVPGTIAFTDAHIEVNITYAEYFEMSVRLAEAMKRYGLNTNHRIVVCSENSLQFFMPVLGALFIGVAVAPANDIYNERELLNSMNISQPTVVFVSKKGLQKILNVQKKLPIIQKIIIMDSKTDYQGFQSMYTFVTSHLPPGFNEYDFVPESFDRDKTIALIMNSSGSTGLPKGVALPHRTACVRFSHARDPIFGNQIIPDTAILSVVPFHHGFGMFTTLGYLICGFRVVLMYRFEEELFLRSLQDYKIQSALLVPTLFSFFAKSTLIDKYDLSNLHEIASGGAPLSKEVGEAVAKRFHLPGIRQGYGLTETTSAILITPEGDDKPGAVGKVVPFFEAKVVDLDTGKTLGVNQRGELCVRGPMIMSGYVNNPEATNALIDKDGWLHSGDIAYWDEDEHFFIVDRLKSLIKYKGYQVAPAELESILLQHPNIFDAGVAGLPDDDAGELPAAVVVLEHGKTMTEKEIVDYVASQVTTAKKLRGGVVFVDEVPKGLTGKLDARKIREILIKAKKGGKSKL
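Inhibitors were tested against purified firefly luciferase in a biochemical, low-substrate format (both substrates at 10uM) and luminescence measured with a CCD imager.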
NPR1 antag = blocks ANP-stimulated signaling of human Npr1 receptor; HEK293 hNpr1 GloSensor cGMP, ANP-stimulated luminescence; Potency, µM (highest dose often 46.3 µM), for the others: at the highest dose activity change, negative = inhibition, actives largely listed as inhibitors; 76,000 tested, 1.6% active; AID 1347048; calls by dose curve; also: nearly all actives have a fitted effect of over 60% in size
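Compound pre-incubated 30 min at room temperature on GloSensor-loaded HEK293 cells stably carrying hNpr1 and the pGS-40F cGMP biosensor. Stimulation uses hNppA at 0.1 nM final; luminescence is taken at baseline and 20 min post-agonist.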
NIH3T3 tox = cytotoxic compounds in NIH 3T3 cells | NIH 3T3 viability, CellTiter-Glo ATP luminescence, 48-72 h | Potency, µM (highest dose often 96.7 µM), for the others: at the highest dose activity change, negative = cytotoxicity, actives largely listed as inhibitors | 94,000 tested, 4.3% active | AID 1345082; also: nearly all actives have a fitted effect of over 55% in size
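ATP-dependent luminescence (CellTiter-Glo) served as the viability signal for NIH 3T3 cells treated with compound for 48 or 72 hr at 37 °C.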
HEK293 tox = HEK 293 cell cytotoxicity | HEK 293 viability, ATP luminescence (CellTiter-Glo), 48-72 h | Potency, µM (series often up to 115 µM), for inactives: top-dose activity change, negative = cytotoxicity, actives largely listed as inhibitors | 94,000 tested, 6.6% active; also: nearly all actives have a fitted effect of over 60% in size
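Luminescence from cellular ATP, measured with CellTiter-Glo, indicates HEK 293 viability. Cells plated at 250 cells/well are treated with compound for 48 or 72 hr at 37 degree Celsius before reagent addition.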
* = called active by the depositor; i = inactive; u = inconclusive; x = no result given; [ ] = remark or other dose. Unless noted, calls follow the shape of the dose curve; as a rule, active = well fitted curve in the direction sought with a large enough effect; inconclusive = small, poorly fitted or top-dose-only effect, or another doubt; inactive = no such curve, though single readings can be large; an effect the other way counts as inactive or inconclusive. % is scaled to controls: 0 for no effect and ±100 for the full control effect; potency is read from the fitted curve at half-maximal effect.

SMILES	FLuc inh	NPR1 antag	NIH3T3 tox	HEK293 tox
CN(C)[C@@H]1CN(Cc2ccc(F)c(F)c2)CC[C@@H]1CO	x	x	-8%	-8%
COc1ccc(CN2CCN(c3ccnc(C)n3)CC2CCO)c(C)c1C (stereo not given)	i	4%	-13%	u
Cc1cnc(CCNC(=O)CCc2nc3ccccc3s2)n1C1CC1	x	x	-14%	4%
Cc1cc(CNC(=O)Cc2nonc2C)c2[nH]c(-c3ccccc3)c(C)c2c1	10µM*	-15%	-28%	u
COc1ccc(-c2cc(-c3ccc(CO)cc3)cn3cncc23)cc1	i	-17%[70.6 µM]	u	79µM*
C1=C(c2nc(-c3cccc4[nH]ncc34)cc3c2ccn3Cc2cccnc2)CCOC1	i	-20%[70.6 µM]	u	89µM*
COc1ccccc1CN1CC[C@H](c2nc3ccc(C(F)(F)F)cc3[nH]2)C1	i	1%[70.6 µM]	28µM*	32µM*
CNC(=O)c1ccc(CC2CCN(C(C)=O)CC2)cc1	i	6%	-27%	-26%
OC[C@@H]1CN(Cc2cccc3[nH]ccc23)C[C@H]1c1ccncc1	i	-1%	-9%	-17%
Cc1cc(-c2cc3c(cn2)CN(Cc2ccc(F)c(F)c2)CCN3)ccn1	40µM*	3%[70.6 µM]	u	71µM*
Cc1noc2c(NCC3CCOCC3)cc(-c3cccnc3)nc12	i	7%[70.6 µM]	u	-5%[172 µM]
Cc1cc(C)c2c(CC(=O)N[C@@H]3CCOC[C@H]3Oc3ccccn3)coc2c1	i	4%	u	50µM*
CC1(C)Cc2c(cnn2-c2ccc(F)cc2)C(NC(=O)c2cc(C3CC3)[nH]n2)C1 (stereo not given)	i	-15%	u	79µM*
CNC(=O)c1cc(C)nc2onc(C3CCN(C(=O)c4ccc(Cl)nc4)C3)c12 (stereo not given)	x	x	-21%	-9%
O=C(Cc1ccc(F)cc1)N1CCCC(C(=O)N2CCC(c3nc4ncccc4[nH]3)CC2)C1 (stereo not given)	x	x	-24%	-26%
Cn1ncc2c(C(=O)NCc3cccs3)cc(-c3ccc(Cl)cc3Cl)nc21	x	x	u	40µM*
c1ccc2[nH]c(N3CCN(Cc4cc5n(n4)CCCNC5)CC3)nc2c1	i	3%	1%	i
O=C(NC1CCN(c2cc(-c3ccc(F)cc3)[nH]n2)CC1)c1ccc2[nH]ccc2c1	i	-16%	25µM*	u
CC(C)Cn1c(=O)c(C(=O)NC2CC2)nc2cccnc21	x	x	-16%[138 µM]	-3%[172 µM]
Cc1ccccc1-c1[nH]nc2ncc(-c3cccc(O)c3)nc12	i	-19%[70.6 µM]	u	u
COc1ccc(N2Cc3c(NCC4CCCCCC4)ncnc3N(C)CC2=O)cc1	i	-2%	u	79µM*
CCC1Oc2ccc(NC(=O)Cc3ccc(OC)cc3)cc2CN(Cc2ccc3c(c2)OCO3)C1=O (stereo not given)	i	-12%	u	22µM*
COc1ccccc1CNC(=O)C1CCN(c2cnc3nccnc3c2)CC1	i	6%	i	0%
Cc1cc(C(=O)N2CCC3(CC2)N=C(CC(C)C)NC3=O)c(C)o1	i	-2%	-2%	-5%
COc1ccc(-c2cc(N3CCCN(C(=O)c4ccc(C)s4)CC3)n[nH]2)cc1	u	0%	u	40µM*
COCCCN1CCCC2(CCN(C(=O)NCc3cccc(F)c3)C2)C1=O (stereo not given)	i	-6%	1%	1%
CCOc1ccccc1CN1CCC2(CCN(C(=O)N(C)C)CC2)Oc2ccccc21	i	-8%	u	u
CC(=O)Nc1cccc(-c2ccnc(-c3nnc(C)n3Cc3ccccc3)c2)c1	50µM*	-18%[70.6 µM]	u	u
COc1ccc(CN2C[C@H]3CN(Cc4c[nH]c5ccccc45)CCN3C2=O)cc1	i	-5%[70.6 µM]	u	100µM*
